Screens as filed in PubChem BioAssay.
VP16 counter – VP16 counterscreen qHTS for inhibitors of ROR gamma transcriptional activity. Drosophila S2 Gal4-VP16 UAS-luciferase, luminescence, 20 h. actives 3.5% (n = 310,000). Potency, µM (highest dose often 53.6 µM), for inactives: at the highest dose activity, negative = inhibition, actives largely listed as inhibitors. AID 2546, 2010;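 note: Gal4-VP16 expression switched on by copper sulfate through the metallothionein promoter; potency is the fitted concentration of half-maximal effect; % is set by controls: 0 for no effect and ±100 for the full control effect; nearly all actives have a fitted effect of over 50% in size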
RORg inh – qHTS for inhibitors of ROR gamma transcriptional activity; Drosophila S2 Gal4-RORgamma UAS-luciferase reporter, 20 h; Potency, µM (titrated, usually from 53.6 µM), for the others: at the top dose activity change, negative = inhibition, hits mostly inhibitors; actives 5.4% (n = 310,000); note: potency is the fitted concentration of half-maximal effect; % is set by controls: 0 for no effect and ±100 for the full control effect; nearly all actives have a fitted effect of over 60% in size
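Luciferase reporter read in Schneider cells carrying Gal4-RORγ (mouse) and UAS-Photinus luciferase; cells given compound 1 h before 700 uM copper sulfate induction, then incubated 20 h at ambient temperature.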
Giardia kill – Small Molecules that selectively kill Giardia lamblia: qHTS; activity change, % at 7.66 µM, hits read low; actives 0.15% (n = 340,000); Giardia lamblia trophozoite viability; in the data active = activity change below about -80%; inconclusive = between about -30% and that limit;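 note: parasites exposed to compound for two days anaerobically before the ATP read; % is set by controls: 0 for no effect and ±100 for the full control effect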
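Trophozoites 100 cells/well + cpd; 48 hrs, 37 deg C, anaerobic. ATPLite 1-Step added, 15-30 min RT, luminescence read (ATP-based viability).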
Integrin act MD – qHTS for Activators of Integrin-Mediated Alleviation for Muscular Dystrophy. alpha7betagal myoblasts, beta-gal FDG fluorescence, 48 h. Potency, µM (doses to about 38.3 µM), without a hit: top-dose activation, actives largely listed as activators. actives 0.064% (n = 350,000);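 note: potency is the fitted concentration of half-maximal effect; 100% = response of the positive control SU9516; nearly all actives have a fitted effect of over 60% in size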
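Alpha7betagal+/- myoblasts (passage 13) were plated 16-24 hr, then exposed to compounds (1:260 dilution of DMSO stock) for 48 hours at 37C. After MPER lysis, β-galactosidase reporter activity was read as FDG fluorescence (ex 480/em 540) after 30 minutes.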
ERG Ets-DNA blk – qHTS for Small Molecule Inhibitors of the ERG Ets/DNA interaction. Transcriptional regulator ERG (Homo sapiens), P11308. fluorescence polarization, His-ERG Ets domain / labelled DNA. Potency, µM (series often up to 76.9 µM), for inactives: top-dose FP activity, negative = inhibition, most hits filed as inhibitors. actives 0.028% (n = 370,000). AID 624246, 2012; active = well fitted inhibition curve with a large enough effect in the polarisation, with a control signal flat; inconclusive = small, poorly fitted or top-dose-only effect, or effect the other way, or a change in a side signal; inactive = no such curve, though single readings can be large or run the other way; the % refers to the polarisation;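 note: polarization taken with two DNA probes labelled with fluorescein and Texas red; potency is the fitted concentration of half-maximal effect; % of control where 0% means no effect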
Target sequence (P11308 whole entry, looked up, the tested form may be a part): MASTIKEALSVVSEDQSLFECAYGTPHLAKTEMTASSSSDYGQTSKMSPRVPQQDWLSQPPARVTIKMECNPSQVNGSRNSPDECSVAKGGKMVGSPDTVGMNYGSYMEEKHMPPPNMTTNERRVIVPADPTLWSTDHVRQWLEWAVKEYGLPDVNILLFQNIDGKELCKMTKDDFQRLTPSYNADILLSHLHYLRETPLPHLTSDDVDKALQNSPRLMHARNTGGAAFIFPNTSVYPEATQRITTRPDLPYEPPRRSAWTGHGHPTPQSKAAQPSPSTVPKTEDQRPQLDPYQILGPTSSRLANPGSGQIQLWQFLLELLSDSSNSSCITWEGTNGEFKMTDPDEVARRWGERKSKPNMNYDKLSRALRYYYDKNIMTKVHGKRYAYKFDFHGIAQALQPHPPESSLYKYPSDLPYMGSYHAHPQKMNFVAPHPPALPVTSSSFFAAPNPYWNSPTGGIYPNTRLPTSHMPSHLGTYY
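His-tagged ERG Ets domain (1 uM in the protein solution; 300mM KCl, 50mM Tris-HCl, 1mM EDTA, 1mM DTT, pH 7.5) received compound, then a probe mix of 5 nM fluorescein-DNA and 100nM Texas-615-DNA. Fluorescence polarization was read for both dyes.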
An asterisk follows results filed as active; ? = inconclusive; · = no result shown; [ ] = remark or other dose. Only a selection was taken, and hits are over-represented in it overall. Unless noted, calls come from the whole dose curve; as a rule, active = well fitted curve in the direction sought with a large enough effect; inconclusive = small, poorly fitted or top-dose-only effect, or another doubt; inactive = no such curve, though single readings can be large; an effect the other way counts as inactive or inconclusive.

SMILES | VP16 counter | RORg inh | Giardia kill | Integrin act MD | ERG Ets-DNA blk
Cn1nccc1C(=O)NC(=S)Nc1cc(Cl)cc(Cl)c1 | 12.6µM* | 2.51µM* | 14.2 | 10.0% | -7.7%
CCOC(=O)Cc1csc(NC(=O)Cc2ccc(Cl)cc2)n1 | -12.1% | 44.1% | 0.9 | 12.2% | -5.7%
Cc1ccc(C(=O)CSc2nccn2-c2ccccc2)cc1 | ? | 10µM* | 7.5 | -19.9% | -0.6%
C=CCN=C1NN=C(c2ccc3c(c2)OCCO3)CS1 | 5.62µM* | 4.47µM* | -28.2 | -36.6% | -18.5%
O=C(c1ccc(O)c(Cl)c1)N1CCN(S(=O)(=O)c2ccccc2)CC1 | -5.1% | 5.1% | -2.8 | 29.0% | 9.9%
Cc1c(Br)c(=O)oc2c(Br)c(O)c(O)cc12 | -20.0% | 5.01µM* | 17.3 | -11.0% | 3.5%
O=C(Nc1nc(-c2ccc(F)cc2)cs1)c1cnccn1 | ? | 2.24µM* | -28.9 | -8.9% | -14.6%
CCN1/C(=C\C=C(C(C)=O)C(C)=O)Sc2ccccc21 | 13.1% | 10.4% | -5.0 | -26.0% | 11.9%
CCOc1ccc(N(CC(=O)Nc2ccc(OC)cc2)S(=O)(=O)c2ccc(Cl)cc2)cc1 | · | · | · | · | 2.2%
O=C(NCCc1ccccc1)C1CCCN1S(=O)(=O)c1ccccc1 (centres undefined) | 21.1% | 24.4% | -20.7 | 15.5% | 3.0%
Cc1ccc(-c2c(C(=O)N/N=C/c3sccc3C)nnn2-c2nonc2N)cc1 | 5.62µM* | 4.47µM* | 9.6 | -15.0% | 1.2%
Cc1cc2c(SCC(=O)NC3CCCCC3)ncnc2s1 | ? | -22.1% | 2.3 | -8.4% | 6.9%
CN(CC(=O)Nc1ccc2c(c1)OCCO2)Cc1nc2ccccc2c(=O)[nH]1 | · | · | 6.8 | 44.4% | -6.6%
O=C(c1coc2ccccc2c1=O)N1CCN(c2cccc(C(F)(F)F)c2)CC1 | ? | ? | -2.0 | 5.2% | ·
COc1cccc(Cn2c(=O)c(-c3ccc(Cl)cc3)nc3cnc(OC)nc32)c1 | -1.9% | 0.6% | · | · | ·
CCOC(=O)c1ccc2[nH]c(CSc3nnc(-c4cccc(F)c4)n3C)cc(=O)c2c1 | · | · | · | · | -0.1%
Cc1ccnc(SCc2cn3c(C)cccc3n2)n1 | 27.5% | ? | -1.3 | 21.2% | -19.6%
CC(C)CCNC(=O)C(=O)NC1CCCC1 | 1.1% | -15.6% | -9.8 | 16.7% | -0.6%
Cc1cccc(OCCCC(=O)Nc2nccs2)c1C | -1.8% | 3.16µM* | 4.7 | 10.3% | -1.2%
NS(=O)(=O)c1cccc(NC(=O)CSc2nnc(NC3CC3)s2)c1 | · | · | · | -5.7% | ·
Cc1ccc(/C=N/Nc2nc3ccccc3s2)o1 | 10µM* | 8.91µM* | -6.0 | 5.3% | 1.1%
CCCCN(CCCC)C(=S)NC(=O)C(C)(C)C | 6.31µM* | 3.16µM* | -15.4 | -15.7% | -1.1%
COc1ccc(/C=N/Nc2nc(Nc3ccccc3)nc(N3CCCC3)n2)cc1 | -5.7% | 2.82µM* | -21.5 | 35.0% | -6.7%
CN(C)C(CNC(=S)Nc1ccc(Cl)cc1)c1cccnc1 (centres undefined) | 5.4% | 9.2% | -6.3 | 0.0% | -0.5%
COc1ccc(CCNC(=S)Nc2ccc(C)cc2C)cc1 | 7.08µM* | 3.98µM* | 5.5 | -0.4% | 1.9%
CCOC(=O)c1ccc(NC(=O)c2nc[nH]c2C(=O)N[C@@H](CC(C)C)C(=O)OC(C)(C)C)cc1 | 6.31µM* | 2.51µM* | 40.1 | 11.3% | 15.2%
Nc1ccc(C#Cc2ccccc2)cc1 | 8.5% | 17.8% | 3.6 | 24.6% | -4.4%
CC(C)N(C(C)C)S(=O)(=O)c1ccc(NN)nc1 | ? | 14.1µM* | -16.2 | -19.9% | 8.1%
COc1cccc(-c2c(C(=O)N/N=C/c3ccco3)nnn2-c2nonc2N)c1 | -18.4% | 11.2µM* | -1.0 | 5.4% | 12.5%
